This is an account of results in PubChem BioAssay.

Activity calls are given as the source filed them. Unless noted, no rule for the calls is given here.

A short description of experiment [1]: compounds binding Alexa647 anti-His antibody – biochemical, small-molecule microarray, 635 nm fluorescence, artefact control for SMM control protein annotation, primary screen (AID 1128).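 Also: score merges feature fluorescence with signal-to-noise for each printed compound spot.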 The following applies: higher = more signal.
In experiment [2] the test system is Human papillomavirus type 1a E7 protein (residues 1-88). In words: HPV1a E7 small-molecule binders, primary screen, biochemical, small-molecule microarray, residues 1-88, 635 nm (AID 1129). The following applies: small-molecule microarray binding, fluorescence 635 nm; higher = more signal.
For experiment [3], the target named is Focal adhesion kinase 1 (Homo sapiens) (UniProt Q05397). Put plainly: PTK2 protein binding on printed compound slides – biochemical, small-molecule microarray, 635/667 nm fluorescence, BSA, DTT, primary screen (AID 1130).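 Also: composite of spot emission at 667 nm and signal to noise over triplicate slides.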 The following applies: 635 nm fluorescence, higher = more signal.
Experiment [4] concerns Fibrinogen (Alexa647-labelled). Put plainly: Alexa647-fibrinogen binding to printed small molecules – biochemical, small-molecule microarray, 635/667 nm fluorescence, artefact control for SMM control-protein annotation, profiling panel (AID 1131).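 Also: z-score merges 667 nm fluorescence with per-spot signal-to-noise over triplicate slides.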 The following applies: fibrinogen-A647 binding fluorescence, higher = more signal.
In experiment [5] the target is Follistatin (Homo sapiens) (UniProt P19883). In words: FST protein binding to printed compounds – biochemical, small-molecule microarray, 635/667 nm fluorescence, primary screen (AID 1132). The following applies: 635 nm fluorescence, higher = more signal.
Experiment [6] has as its target Fibroblast growth factor 2 (Homo sapiens) (UniProt P09038). In words: basic fibroblast growth factor binding to printed compounds – biochemical, small-molecule microarray, 635/667 nm fluorescence, primary screen (AID 1133). The following applies: FGF2, fluorescence 635/667, higher = more signal.
Experiment [7] can be described thus: JC-1 mitochondrial potential readout, lung cancer cells – cell-based, A549, JC-1 fluorescence, basal, 24 h, 100 nL, profiling panel (AID 1138).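 Also: A549 lung adenocarcinoma cells under basal conditions with no added stimulus; test concentration not given here.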 The following applies: higher = more signal.
A further experiment concerns Lefty1. In words: Lefty1 protein binding to printed compounds – biochemical, small-molecule microarray, 635/667 nm fluorescence, primary screen (AID 1139). The note with it: fluorescence 635/667, higher = more signal.
Experiment [8] has as its system wheat germ agglutinin (Triticum aestivum), Alexa647-labelled. Put plainly: Alexa647-WGA lectin binding to printed small molecules – biochemical, small-molecule microarray, 635/667 nm fluorescence, artefact control for SMM control-protein annotation, profiling panel (AID 1140).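 Also: score merges 667 nm feature emission with signal to noise over triplicate slides.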 The following applies: WGA-A647 binding, 635 nm fluorescence, higher = more signal.
The target in experiment [9] is Luciferin 4-monooxygenase (Photinus pyralis) (UniProt P08659). Put plainly: inhibition of purified Photinus pyralis luciferase – biochemical, luminescence, purified enzyme, 2006 set, primary screen (AID 1141).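 Also: cell-free assay with purified firefly luciferase at 100 ng per well in PBS; test concentration not given here.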 The following applies: purified firefly luciferase, SteadyGlo luminescence, 30 min; higher = more signal, called active from +8 up or from −8 down.
The test system of experiment [10] is Wnt5a (protein binding on small-molecule microarray). Put plainly: small molecules binding Wnt5a protein – biophysical, small-molecule microarray, 635/667 nm fluorescence, primary screen (AID 1142).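 Also: fluorescence read at 667 nm with signal to noise per printed feature.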 The note with it: 635 nm fluorescence, higher = more signal.
The nature of experiment [11]: ATP-based viability of Huh7 replicon cells – cell-based, CellTiter-Glo luminescence, basal, 48 h, cytotoxicity control for HCV replication inhibitor project, primary screen (AID 1143).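 Also: Huh7 hepatoma cells carrying a hepatitis C replication reporter with no stimulus; test concentration not given here.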 The note with it: higher = more signal, called active from +8 up or from −8 down. A general note: In antiviral work, replicon cells carry a viral genome segment that copies itself.
The nature of experiment [12]: Pseudomonas biofilm growth suppression – PAO1 strain, BacTiter-Glo luminescence, LB-PBS, primary screen (AID 1144). The note with it: P. aeruginosa PAO1 biofilm, 12 h, higher = more signal.
A short description of experiment [13]: basal CRE-LacZ reporter activity in PC12 – cell-based, unstimulated, primary screen (AID 1145). The note with it: no forskolin, luminescence, 4.5 h, higher = more signal, called active from +8 up or from −8 down.
Experiment [14] is described as follows: forskolin-driven CRE-LacZ activity in PC12 – cell-based, CRE-LacZ reporter, forskolin-stimulated, primary screen (AID 1146).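 Also: PC12 cells with 6xCRE LacZ reporter stimulated by forskolin 10 µM; beta-galactosidase reporter signal reflecting CREB driven transcription.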 The following applies: luminescence, 4.5 h, higher = more signal, called active from +8 up or from −8 down.
In experiment [15] the target is Streptavidin (Streptomyces avidinii) (UniProt P22629). In words: compounds binding control protein streptavidin – biophysical, small-molecule microarray, 635/667 nm fluorescence, artefact control for SMM compound annotation, primary screen (AID 1147).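 Also: signal reflects streptavidin binding to arrayed compounds as a control protein.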 The following applies: higher = more signal.
Experiment [16] in a line: probe aInhba binding on compound microarray – biochemical, small-molecule microarray, 635/667 nm fluorescence, primary screen (AID 1148).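 Also: score merges 667nm spot fluorescence with signal-to-noise for antibody binding to printed compounds.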 The note with it: higher = more signal.
Experiment [17] has as its target Torsin-1A (Homo sapiens) (UniProt O14656). In words: TOR1A wild-type binding on microarray – cell lysate, small-molecule microarray, lysate, 635/667 nm, primary screen (AID 1149). The following applies: COS7 hTOR1A-WT lysate, 635 nm fluorescence, higher = more signal.
For experiment [18] the target is unchanged. In words: torsin A mutant lysate binding on microarrays – cell lysate, small-molecule microarray, COS7 lysate, 635/667 nm fluorescence, primary screen (AID 1150).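 Also: score pools 667 nm emission and signal to noise measuring lysate protein binding.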 The note with it: COS7 hTOR1A mutant lysate, 635 nm fluorescence, higher = more signal.
For experiment [19], the system named is Sonic hedgehog protein (Shh). In words: Sonic hedgehog microarray binding compounds – biochemical, small-molecule microarray, 635/667 nm fluorescence, primary screen (AID 1151).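 Also: Shh protein binding to compounds spotted on small-molecule microarray slides; score combines spot fluorescence intensity with signal-to-noise across triplicate slides.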 The note with it: 635 nm fluorescence, higher = more signal.

Chain of Luciferin 4-monooxygenase (Photinus pyralis) (P08659 whole entry, looked up): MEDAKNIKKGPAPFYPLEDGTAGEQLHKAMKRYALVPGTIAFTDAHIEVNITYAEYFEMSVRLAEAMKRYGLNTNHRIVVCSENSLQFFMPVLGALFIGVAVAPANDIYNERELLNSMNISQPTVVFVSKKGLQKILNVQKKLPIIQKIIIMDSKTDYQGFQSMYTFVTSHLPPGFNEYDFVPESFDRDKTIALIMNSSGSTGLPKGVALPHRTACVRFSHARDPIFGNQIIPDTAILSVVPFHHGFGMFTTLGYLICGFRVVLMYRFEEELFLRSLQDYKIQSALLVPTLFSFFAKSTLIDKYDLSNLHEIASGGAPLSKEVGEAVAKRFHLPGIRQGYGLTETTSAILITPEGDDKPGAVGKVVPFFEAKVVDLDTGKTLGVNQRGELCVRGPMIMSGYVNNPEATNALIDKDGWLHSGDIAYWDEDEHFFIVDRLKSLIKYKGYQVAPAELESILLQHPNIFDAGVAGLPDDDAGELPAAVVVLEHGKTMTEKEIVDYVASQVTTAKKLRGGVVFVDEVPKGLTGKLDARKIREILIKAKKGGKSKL
Chain of Streptavidin (Streptomyces avidinii) (P22629 whole entry, looked up): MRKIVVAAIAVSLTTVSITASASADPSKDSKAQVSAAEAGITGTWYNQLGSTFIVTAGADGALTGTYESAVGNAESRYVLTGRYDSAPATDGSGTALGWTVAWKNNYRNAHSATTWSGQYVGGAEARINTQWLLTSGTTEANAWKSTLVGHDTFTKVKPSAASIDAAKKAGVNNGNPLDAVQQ
Chain of Fibroblast growth factor 2 (Homo sapiens) (P09038 whole entry, looked up): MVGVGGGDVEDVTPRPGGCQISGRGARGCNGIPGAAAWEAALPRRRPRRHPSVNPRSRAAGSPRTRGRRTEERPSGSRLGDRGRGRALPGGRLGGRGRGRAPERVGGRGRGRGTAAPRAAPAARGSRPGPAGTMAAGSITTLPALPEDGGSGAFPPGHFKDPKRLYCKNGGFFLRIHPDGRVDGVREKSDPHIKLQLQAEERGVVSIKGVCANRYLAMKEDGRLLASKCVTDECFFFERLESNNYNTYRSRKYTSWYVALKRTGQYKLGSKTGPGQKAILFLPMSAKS
Chain of Follistatin (Homo sapiens) (P19883 whole entry, looked up): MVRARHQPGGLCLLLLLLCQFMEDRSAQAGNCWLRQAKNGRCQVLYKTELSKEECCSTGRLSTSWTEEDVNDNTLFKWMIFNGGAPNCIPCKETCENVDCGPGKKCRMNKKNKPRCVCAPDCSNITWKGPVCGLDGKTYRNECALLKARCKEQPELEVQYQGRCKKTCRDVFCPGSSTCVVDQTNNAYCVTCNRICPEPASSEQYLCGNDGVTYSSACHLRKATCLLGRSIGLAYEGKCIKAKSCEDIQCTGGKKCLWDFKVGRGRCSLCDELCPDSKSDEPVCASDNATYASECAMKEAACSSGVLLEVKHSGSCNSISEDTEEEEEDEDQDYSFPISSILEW
Chain of Focal adhesion kinase 1 (Homo sapiens) (Q05397 whole entry, looked up): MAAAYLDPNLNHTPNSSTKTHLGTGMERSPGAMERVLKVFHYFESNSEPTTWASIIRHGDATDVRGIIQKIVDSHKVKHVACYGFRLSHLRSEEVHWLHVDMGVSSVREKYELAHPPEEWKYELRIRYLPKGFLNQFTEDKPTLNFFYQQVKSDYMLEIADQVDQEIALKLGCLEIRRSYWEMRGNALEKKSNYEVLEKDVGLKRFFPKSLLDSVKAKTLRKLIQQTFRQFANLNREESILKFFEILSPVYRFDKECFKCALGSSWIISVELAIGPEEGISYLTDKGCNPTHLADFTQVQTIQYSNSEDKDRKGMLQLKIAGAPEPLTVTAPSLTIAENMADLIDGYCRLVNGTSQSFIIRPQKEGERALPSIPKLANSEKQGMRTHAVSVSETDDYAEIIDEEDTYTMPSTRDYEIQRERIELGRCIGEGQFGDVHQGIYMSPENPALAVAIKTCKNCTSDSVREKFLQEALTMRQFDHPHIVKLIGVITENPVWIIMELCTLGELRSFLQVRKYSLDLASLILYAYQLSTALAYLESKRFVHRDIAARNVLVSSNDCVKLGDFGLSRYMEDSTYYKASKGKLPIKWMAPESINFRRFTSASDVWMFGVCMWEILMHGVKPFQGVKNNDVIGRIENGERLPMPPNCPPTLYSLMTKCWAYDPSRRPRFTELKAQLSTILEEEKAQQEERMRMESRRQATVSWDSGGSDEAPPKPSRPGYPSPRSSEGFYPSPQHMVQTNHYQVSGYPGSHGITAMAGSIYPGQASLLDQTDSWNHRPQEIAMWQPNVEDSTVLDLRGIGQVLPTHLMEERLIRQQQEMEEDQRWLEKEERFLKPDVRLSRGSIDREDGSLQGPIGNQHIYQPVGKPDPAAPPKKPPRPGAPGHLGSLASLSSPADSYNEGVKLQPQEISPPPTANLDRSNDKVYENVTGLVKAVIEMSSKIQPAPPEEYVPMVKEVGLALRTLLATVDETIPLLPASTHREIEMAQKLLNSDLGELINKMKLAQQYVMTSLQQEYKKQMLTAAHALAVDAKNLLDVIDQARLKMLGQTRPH
Chain of Torsin-1A (Homo sapiens) (O14656 whole entry, looked up): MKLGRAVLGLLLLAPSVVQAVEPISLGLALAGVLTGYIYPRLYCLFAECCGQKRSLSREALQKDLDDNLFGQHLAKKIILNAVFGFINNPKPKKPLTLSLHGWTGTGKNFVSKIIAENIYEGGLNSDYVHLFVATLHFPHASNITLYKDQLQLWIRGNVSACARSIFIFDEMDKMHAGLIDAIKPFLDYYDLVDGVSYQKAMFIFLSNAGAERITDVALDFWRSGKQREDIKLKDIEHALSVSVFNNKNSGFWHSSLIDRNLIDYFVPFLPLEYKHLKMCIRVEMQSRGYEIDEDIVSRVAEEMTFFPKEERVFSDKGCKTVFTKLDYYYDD

`NCCCCCCNC(=O)[C@@H]1C[C@@H]2C(=O)NCC(=O)N2[C@@H]1c1ccc(O)cc1`: the composite z-score was found to be 1.2 in experiment [1]; 1.14 in experiment [2]; 0.183 in experiment [3]; 0.971 in experiment [4]; 1.46 in experiment [5]; 1.62 in [6]. For the same compound, the composite z-score in the experiment on Lefty1 is 1.63; in [8], 0.846; in experiment [10], 0.387; in experiment [15] it was 0.718; in experiment [16], -0.104; with Torsin-1A (Homo sapiens) [17], 1.3. For the same compound, the composite z-score in the experiment with Torsin-1A (Homo sapiens) [18] came out at 0.665; in experiment [19] it was 2.18. Besides, the z-score is -0.614 in [7]; 1.14 (inactive) in experiment [9]; -0.402 (inactive) in [11]; -2.2 (inactive) in experiment [12]; -1.07 (inactive) in [13]; 0.0413 (inactive) in experiment [14].
In the case of `O[C@@H](Cc1ccccc1)[C@H]1C2C=CCCC=C2CN1Cc1cccc(Cl)c1` (stereo not given in full), the composite z-score in experiment [1] is 1.21; in [2], 1.14; in [3], 0.184; in [4], 0.675; in experiment [5], 1.24; in [6], 0.688. Moreover, the composite z-score with Lefty1 was 1.41; in [8], 0.593; in experiment [10], 0.35; in experiment [15] it was 0.513; in [16], 0.0173; with Torsin-1A (Homo sapiens) [17], 0.739. Moreover, the composite z-score with Torsin-1A (Homo sapiens) [18] was -0.453; in experiment [19], 1.2. Also, the z-score is 0.182 in [7]; -1.89 (inactive) in experiment [9]; -1.1 (inactive) in [11]; -0.829 (inactive) in [12]; 3.56 (inactive) in [13]; 2.78 (inactive) in experiment [14].
For the compound `C=CCOC(=O)[C@H]1[C@@H]2C(=O)O[C@@H](c3ccccc3)[C@@H](c3ccccc3)N2[C@@H](c2ccc(OCCOC(=O)[C@H]3C[C@H]4C(=O)N[C@@H](CCCCNC(C)=O)C(=O)N4[C@H]3c3ccc(O)cc3)cc2)[C@]12C(=O)Nc1ccc(I)cc12`, the composite z-score in experiment [1] was determined as 0.748; in experiment [2], 0.885; in experiment [3], 0.169; in [4], 0.332; in experiment [5] it was 1.35; in experiment [6] it was 1.46. The composite z-score in the experiment on Lefty1 was determined as 1.42; in [8], 0.105; in experiment [10], 0.413; in [15], 0.142; in experiment [16], 0.098; with Torsin-1A (Homo sapiens) [17], 0.807. Besides, the figures for the composite z-score (with Torsin-1A (Homo sapiens) [18]; in experiment [19]) were 1.01 and 2.09, respectively. Also, the z-score in [7] is -0.804; in experiment [9], -2.16 (inactive); in experiment [11], -1.48 (inactive); in experiment [12] it was 0.399 (inactive); in experiment [13] it was 5.04 (inactive); in [14] it was 6.74 (inactive).
With `CCCCN1CC=CC23O[C@@H]4C=CCCOC(=O)C4[C@H]2C(=O)N(CCCCCCO)[C@@H]3C1=O` (stereo not given in full), the composite z-score was 0.435 in [1]; -0.268 in experiment [2]; 0.0134 in experiment [3]; -0.796 in experiment [4]; 0.0593 in experiment [5]; -0.88 in experiment [6]. In addition, the composite z-score in the experiment on Lefty1 is 1.28; in experiment [8] it was 0.379; in [10], -0.767; in experiment [15], -0.564; in [16], -0.208; with Torsin-1A (Homo sapiens) [17] it was -1.22. In addition, the composite z-score is -1.23 in the experiment with Torsin-1A (Homo sapiens) [18] and 1.65 in experiment [19]. In addition, the z-score in experiment [7] is 0.807; in experiment [9] it was -0.947 (inactive); in [11], 0.311 (inactive); in experiment [12], 0.844 (inactive); in [13], 0.333 (inactive); in experiment [14], -0.199 (inactive).
Consider `C[C@@]1([C@@H](NC(=O)c2ccc(-c3ccccc3)cc2)c2ccc(Cl)cc2)C[C@H]1C1CCCCC1`, for which the composite z-score in experiment [1] is 2.1; in [2], 1.15; in experiment [3], 0.473; in experiment [4], 0.869; in experiment [5], 0.663; in experiment [6], -0.246. The composite z-score in the experiment with Lefty1 came out at 0.112; in experiment [8], 0.695; in [10] it was 0.271; in [15], 1.35; in [16], 0.289; with Torsin-1A (Homo sapiens) [17] it was 0.564. Further, the composite z-score is 0.0484 in the experiment with Torsin-1A (Homo sapiens) [18] and -0.106 in [19]. Further, the z-score was 0.532 in experiment [7]; 0.321 (inactive) in experiment [9]; -1.18 (inactive) in experiment [11]; -0.123 (inactive) in [12]; 0.972 (inactive) in experiment [13]; 0.829 (inactive) in experiment [14].
In the case of `C=CC[C@]1(C(=O)NCc2ccccc2)N=C(c2ccc(OCCCO)cc2)O[C@H]1c1ccccc1N=[N+]=[N-]`, the composite z-score in experiment [1] was 2.39; in [2], 1.22; in [3], 0.618; in experiment [4], 0.971; in experiment [5], 1.23; in experiment [6] it was -0.26. The composite z-score was 0.194 with Lefty1; 1.23 in [8]; 0.713 in experiment [10]; 2.21 in experiment [15]; -0.0468 in [16]; 0.818 in the experiment with Torsin-1A (Homo sapiens) [17]. Also, the results for the composite z-score (in the experiment with Torsin-1A (Homo sapiens) [18]; in experiment [19]) were 0.787 and -0.231, respectively. The z-score in experiment [7] is 0.34; in experiment [9], -8.88 (active); in experiment [11], -3.2 (inactive); in [12], -0.00841 (inactive); in experiment [13], 1.49 (inactive); in [14] it was -0.967 (inactive).
